Results from PubChem BioAssay (NCATS).
Results filed as inconclusive are left out. Active and inactive are the calls of the source. Calls come from the whole dose curve; as a rule, active = well fitted curve in the direction sought with a large enough effect; inconclusive = small, poorly fitted or top-dose-only effect, or another doubt; inactive = no such curve, though single readings can be large; an effect the other way counts as inactive or inconclusive.

Experiments:
[1] = U-118MG Cancer Cell Toxicity qHTS against the NCATS CANVASS Library (AID 1347351)
Outline: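 Per well, 1000 cells; exposure 72 h with compound at 11 final concentrations; readout CellTiter-Glo luminescence.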

[2] = HPAF-II 24hr Apoptosis Induction qHTS against the NCATS CANVASS Library (AID 1347356)
Outline: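 Cells seeded at 500 per well, then compounds pin-transferred in an 11-point concentration series. After 24 hours at 37 degrees C, Caspase-Glo 3/7 was added and luminescence measured following 15 min at room temperature.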

[3] = HEK293 18hr Apoptosis Induction qHTS against the NCATS CANVASS Library (AID 1347357)
Outline: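 Caspase-3/7 luminescence (DEVD substrate, Caspase-Glo) after 18 h compound exposure of HEK293 cells, 500 cells/well; 11-point series; doxorubicin titration as control.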

[4] = HPAF-II 12hr Apoptosis Induction qHTS against the NCATS CANVASS Library (AID 1347358)
Source text: Natural products and their derivatives continue to be wellsprings of nascent therapeutic potential. However, many laboratories have limited resources for biological evaluation, leaving their previously isolated or synthesized compounds largely or completely untested. To address this issue, the Canvass library of natural products was assembled (https://tripod.nih.gov/canvass), in collaboration with academic and industry researchers, for quantitative high-throughput screening (qHTS) across a diverse set of cell-based and biochemical assays. The pure (>85% purity by liquid chromatography/mass spectrometry [LC/MS]) Canvass library of 346 natural products were submitted by 45 academic laboratories and companies around the world. […] The library was formatted into 1536-well plates and evaluated in 50 qHTS (in an 11-pnt concentration series) bioassays with broad scope of disease-relevant mechanisms. The resulting data set from 50 different assays was then systematically analyzed to identify overall trends and specific natural products with interesting biological activities. […] The luminescence is proportional to the amount of caspase activity in the assay reaction. […]
Cancer Cell Apoptosis Assay 1. […] Luminescence signal was acquired via the ViewLux plate reader (PerkinElmer) using a clear filter, 20 second exposure and 2x binning settings.

[5] = HEK293 24hr Apoptosis Induction qHTS against the NCATS CANVASS Library (AID 1347359)
Outline: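 HEK293 cells, 500 per well, exposed to an 11-point compound series for 24 hours at 37 degrees C. Caspase 3/7 activity read by Caspase-Glo luminescence (DEVD substrate) after 15 min at room temperature.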

[6] = HPAF-II 18hr Apoptosis Induction qHTS against the NCATS CANVASS Library (AID 1347360)
Outline: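 Caspase-Glo 3/7 luminescence (DEVD substrate) after 15 min RT; HPAF-II, 500 cells/well, 18 h compound exposure at 37 degrees C, qHTS series; doxorubicin control 0.1nM - 4uM.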

[7] = COV-362 Cancer Cell Toxicity qHTS against the NCATS CANVASS Library (AID 1347352)
Outline: (§1)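 First, 1000 cells go into each well and rest for 4 hours. Next, an 11-point dilution range is pinned in. Plates then incubate 72 hours before CellTiter-Glo addition and luminescence reading.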

[8] = A2780 Cisplatin Sensitive Ovarian Cancer Cell Toxicity qHTS against the NCATS CANVASS Library (AID 1347353); conditions: A2780 ovarian cancer viability, ATPLite luminescence, 72 h; at 46.1 µM (top of the series); note: nearly all actives have a fitted effect of over 60% in size
Outline: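 Cells are plated at 750 per well and rest for 4 hours. Compounds are added across eleven concentrations, and incubated 72 hours before ATP is quantified by luminescence.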

[9] = UWB1.289-WTBRCA1 Cancer Cell Toxicity qHTS against the NCATS CANVASS Library (AID 1347354)
Outline: as §1

[10] = HEK-293 Cancer Cell Toxicity qHTS against the NCATS CANVASS Library (AID 1347355); conditions: HEK-293 viability, CellTiter-Glo luminescence, 72 h; at 46.1 µM (top of the series); note: nearly all actives have a fitted effect of over 65% in size
Outline: as §1

Measured: outcome

C=C(C)[C@@H]1CC[C@]2(C(=O)O)CC[C@]3(C)[C@H](CC[C@@H]4[C@@]5(C)CC[C@H](O)C(C)(C)[C@@H]5CC[C@]43C)[C@@H]12
inactive: [1] | [2] | [3] | [4] | [5] | [6]

O=c1c(O)c(-c2ccc(O)c(O)c2)oc2cc(O)ccc12
inactive: all assays above
